The values below come from PubChem BioAssay (EPA / NIEHS).

The term AC50 denotes the concentration giving half of the maximal activity seen.

Records with an inconclusive call do not appear. Activity calls are given as the source filed them. How the source made its calls, unless noted: active means hit-call score of the fitted dose curve at least 0.9, where 1 is the maximum; inactive means score below 0.9.

Assay [1] addresses Myc proto-oncogene protein (Homo sapiens) (UniProt P01106). The assay is described as follows: ATG_Myc_CIS: Attagene CIS-FACTORIAL HepG2 Assay for human Myelocytomatosis (Myc) Proto-Oncogene Transcription Factor (AID 2282990). The conditions noted are these: HepG2, Attagene cis-reporter transcription factor activity; actives raise or lower the signal. The method, boiled down:
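Multiplexed cis-reporter transcription in HepG2 cells after 24 h chemical treatment. Reporter mRNA measured by RT-PCR and capillary electrophoresis fluorescence; activity fitted bidirectionally against DMSO control.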

Assay [2] is described as follows: ATG_NF_kB_CIS: Attagene CIS-FACTORIAL HepG2 Assay for human Nuclear Factor Kappa B (NF-kB) (AID 2282991). The conditions noted are these: HepG2 Attagene cis-factorial NF-kB reporter mRNA; actives raise or lower the signal. The method, boiled down:
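Multiplexed cis-reporter assay in transiently transfected HepG2. 24 h treatment; RNA isolated, RT-PCR, labelled fragments resolved by CE. DMSO baseline.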

The nature of assay [3]: ATG_NRF2_ARE_CIS: Attagene CIS-FACTORIAL HepG2 Assay for human Nuclear Factor Erythroid 2 Related Factor 2 (NFR2) response to Antioxidant Response Elements (ARE) (AID 2282992). The conditions noted are these: HepG2 Attagene ARE/NRF2 reporter, transcription factor activity; actives raise or lower the signal. The method, boiled down: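 Fluorescence intensity of reporter-specific cDNA fragments, separated by capillary electrophoresis, reflects mRNA induction in transfected HepG2 cells at 24 h. Activity is fitted bidirectionally, DMSO serving as baseline.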

Assay [4] can be described thus: ATG_Oct_MLP_CIS: Attagene CIS-FACTORIAL HepG2 Assay for human Octamer-Binding Transcription Factor (Oct) (AID 2282993). The conditions noted are these: HepG2 Attagene cis-factorial Oct reporter, mRNA; actives raise or lower the signal. In outline:
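Readout is reporter transcript level from RT-PCR with fluorescent primer extension and capillary electrophoresis, fitted in both directions against DMSO. Transfected HepG2 reporter units report endogenous factor activity after 24 h dosing.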

The target of assay [5] is Cellular tumor antigen p53 (Homo sapiens) (UniProt P04637). The assay is described as follows: ATG_p53_CIS: Attagene CIS-FACTORIAL HepG2 Assay for human p53 Transcription Factor (AID 2282994). The conditions noted are these: HepG2 p53 cis-element reporter, Attagene mRNA; actives raise or lower the signal. In outline: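 Transiently transfected HepG2 (multiple cis reporter transcription units); exposure 24 h; reporter RNA via RT-PCR, 6-FAM extension, 2 h HpaI digest at 37 C, CE detection; DMSO baseline.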
Chain of Cellular tumor antigen p53 (Homo sapiens) (P04637 whole entry, looked up): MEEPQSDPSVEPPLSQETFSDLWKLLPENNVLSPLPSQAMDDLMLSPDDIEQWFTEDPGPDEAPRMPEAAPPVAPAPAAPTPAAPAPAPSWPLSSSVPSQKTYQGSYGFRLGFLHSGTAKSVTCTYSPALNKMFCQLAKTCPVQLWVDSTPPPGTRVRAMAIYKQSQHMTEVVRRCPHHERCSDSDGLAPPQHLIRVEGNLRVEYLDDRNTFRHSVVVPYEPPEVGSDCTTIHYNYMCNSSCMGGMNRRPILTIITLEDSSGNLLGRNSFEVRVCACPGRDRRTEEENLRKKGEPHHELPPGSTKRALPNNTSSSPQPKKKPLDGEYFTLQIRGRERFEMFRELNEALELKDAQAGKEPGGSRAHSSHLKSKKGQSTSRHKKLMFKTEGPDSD

Assay [6] can be described thus: BSK_3C_TissueFactor: BioMAP Diversity Plus: 3C Assay for Tissue Factor Biomarker Activity (AID 2282997). The conditions noted are these: BioMAP 3C HUVEC, tissue factor biomarker readout; actives raise or lower the signal. In outline:
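In this endothelial system, HUVEC are treated for 24 h and Tissue Factor is assessed by ELISA, normalised to DMSO.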

Assay [7] can be described thus: BSK_3C_uPAR: BioMAP Diversity Plus: 3C Assay for Urokinase-type plasminogen activator receptor (uPAR) Biomarker Activity (AID 2282998). The conditions noted are these: BioMAP 3C HUVEC, uPAR biomarker ELISA; actives raise or lower the signal. The method, boiled down:
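Cell-surface uPAR on HUVEC (3C system) read by ELISA at 24 h post-treatment, with DMSO as baseline and fitting in both directions. Parallel cultures stained with SRB to flag overt cytotoxicity.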
A general note: An ELISA detects its analyte on a solid surface through an enzyme-linked reagent.

The nature of assay [8]: BSK_3C_Proliferation: Cell Proliferation Assessment in the BioMAP Diversity Plus: 3C Assay (AID 2283006).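 On AC50: potency may reflect either rise or fall in cell number versus DMSO.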 To be noted: primary human endothelial cells (HUVEC). In outline: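 Cells (human umbilical vein endothelial, sub-confluent) receive test chemical; after 48 h they are fixed in 10% trichloroacetic acid, stained with 0.1% SRB and read at 560 nm. Activity is referenced to DMSO, fitting increases and decreases.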

The target of assay [9] is human RAR-related Orphan Receptor beta (RORb), RORB (gene 6096) (UniProt Q92753). Description: ATG_RORb_TRANS: Attagene TRANS-FACTORIAL HepG2 Assay for human RAR-related Orphan Receptor beta (RORb) (AID 2283010; active means hit-call score of the fitted dose curve at least 0.9, where 1 is the maximum). In outline:
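Transfect HepG2 with multiple GAL4-UAS reporter transcription units; dose chemicals for 24 h; isolate RNA, reverse-transcribe and PCR-amplify reporter sequences; label, digest and resolve fragments by capillary electrophoresis; fit increases relative to DMSO.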

The target in assay [10] is human RAR-related Orphan Receptor gamma (RORg), RORC (gene 6097) (UniProt P51449). Description: ATG_RORg_TRANS: Attagene TRANS-FACTORIAL HepG2 Assay for human RAR-related Orphan Receptor gamma (RORg) (AID 2283011; active means hit-call score of the fitted dose curve at least 0.9, where 1 is the maximum). The method, boiled down: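 Chimeric RORg-Gal4 transactivation in transfected HepG2; 24 h exposure; RT-PCR/capillary electrophoresis readout of reporter mRNA, DMSO baseline.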
Chain of human RAR-related Orphan Receptor gamma (RORg), RORC (gene 6097) (P51449 whole entry, looked up, the tested form may be a part): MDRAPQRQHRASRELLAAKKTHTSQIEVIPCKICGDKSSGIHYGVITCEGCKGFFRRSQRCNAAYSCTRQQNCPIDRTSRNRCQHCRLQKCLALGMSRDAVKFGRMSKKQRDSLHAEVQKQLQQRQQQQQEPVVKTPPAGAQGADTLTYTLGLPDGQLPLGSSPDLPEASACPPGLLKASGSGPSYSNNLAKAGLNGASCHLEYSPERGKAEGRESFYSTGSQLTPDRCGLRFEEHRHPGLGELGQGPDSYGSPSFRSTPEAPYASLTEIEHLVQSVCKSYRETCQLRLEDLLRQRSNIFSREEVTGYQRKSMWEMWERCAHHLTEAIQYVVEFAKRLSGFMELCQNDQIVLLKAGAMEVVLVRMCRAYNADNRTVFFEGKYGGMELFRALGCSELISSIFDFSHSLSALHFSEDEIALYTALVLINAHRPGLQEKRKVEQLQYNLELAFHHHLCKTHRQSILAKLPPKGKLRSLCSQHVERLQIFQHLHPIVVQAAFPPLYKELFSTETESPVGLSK

Read-out in assay [11]: Intercellular Adhesion Molecule 1 (ICAM1), ICAM1 (gene 3383)
The assay is described as follows: BSK_3C_ICAM1: BioMAP Diversity Plus: 3C Assay for Intercellular Adhesion Molecule 1 (ICAM1) Biomarker Activity (AID 2283003). To be noted: primary human endothelial cells (HUVEC); actives raise or lower the signal. In outline:
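Chemicals are dosed onto primary human umbilical vein endothelium (3C system). After 24 h, ICAM-1 is measured by ELISA, and responses are fitted bidirectionally relative to DMSO.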

Assay [12] is described as follows: BSK_4H_Eotaxin3: BioMAP Diversity Plus: 4H Assay for Eotaxin 3 Biomarker Activity (AID 2283000).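 Further: CCL26 protein level quantified by ELISA in parallel with SRB cytotoxicity check.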 To be noted: primary human endothelial cells (HUVEC); actives raise or lower the signal. In outline:
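ELISA quantitation of CCL26 (Eotaxin-3) protein from chemically dosed human vascular endothelial cells at 24 h; increases and decreases both scored relative to DMSO-treated baseline.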

For assay [13], the target named is human Peroxisome Proliferator-activated Receptor delta (PPARd), PPARD (gene 5467) (UniProt Q03181). The assay is described as follows: ATG_PPARd_TRANS: Attagene TRANS-FACTORIAL HepG2 Assay for human Peroxisome Proliferator-activated Receptor delta (PPARd) (AID 2283002; active means hit-call score of the fitted dose curve at least 0.9, where 1 is the maximum). The method, boiled down:
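Multiplexed trans-activation format: HepG2 liver cells expressing exogenous NR-Gal4 chimeras and GAL4-UAS reporters were exposed for 24 h. Reporter mRNA was detected by RT-PCR with capillary electrophoresis fluorescence; activity fitted as gain of signal relative to DMSO.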

The target of assay [14] is Peroxisome proliferator-activated receptor gamma (Homo sapiens) (UniProt P37231). Description: ATG_PPARg_TRANS: Attagene TRANS-FACTORIAL HepG2 Assay for human Peroxisome Proliferator-activated Receptor-gamma (PPARg) (AID 2283007; active means hit-call score of the fitted dose curve at least 0.9, where 1 is the maximum). In outline: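 Human hepatoma HepG2, transient MRTU transfection, 24 h treatment. mRNA reporter signal by RT-PCR plus capillary electrophoresis, fluorescence detection; fitted for increase over DMSO negative control.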
Chain of Peroxisome proliferator-activated receptor gamma (Homo sapiens) (P37231 whole entry, looked up): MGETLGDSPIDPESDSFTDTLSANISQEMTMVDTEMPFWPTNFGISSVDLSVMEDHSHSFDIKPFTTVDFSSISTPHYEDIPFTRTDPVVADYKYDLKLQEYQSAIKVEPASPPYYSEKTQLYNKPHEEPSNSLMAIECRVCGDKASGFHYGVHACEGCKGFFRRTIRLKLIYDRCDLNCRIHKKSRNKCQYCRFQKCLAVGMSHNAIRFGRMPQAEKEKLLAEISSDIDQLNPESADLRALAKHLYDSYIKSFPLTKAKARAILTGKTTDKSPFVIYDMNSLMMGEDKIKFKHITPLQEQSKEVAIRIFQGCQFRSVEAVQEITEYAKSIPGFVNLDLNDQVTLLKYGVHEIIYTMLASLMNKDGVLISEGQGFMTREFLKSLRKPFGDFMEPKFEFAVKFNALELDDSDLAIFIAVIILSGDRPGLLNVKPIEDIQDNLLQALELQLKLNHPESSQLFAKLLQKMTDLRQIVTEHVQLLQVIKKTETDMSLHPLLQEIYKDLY

In assay [15] the target is Nuclear receptor subfamily 1 group I member 2 (Homo sapiens) (UniProt O75469). Description: ATG_PXR_TRANS: Attagene TRANS-FACTORIAL HepG2 Assay for human Pregnane X Receptor (PXR) (AID 2283008; active means hit-call score of the fitted dose curve at least 0.9, where 1 is the maximum). The method, boiled down:
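Transient HepG2 transfectants carrying multiplexed reporter transcription units; PXR activity read through a Gal4 chimera. 24 h exposure. RT-PCR/CE fluorescence; upward curve fit referenced to DMSO.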

In assay [16] the target is human Peroxisome Proliferator-activated Receptor alpha (PPARa), PPARA (gene 5465) (UniProt Q07869). The assay is described as follows: ATG_PPARa_TRANS: Attagene TRANS-FACTORIAL HepG2 Assay for human Peroxisome Proliferator-activated Receptor alpha (PPARa) (AID 2283001; active means hit-call score of the fitted dose curve at least 0.9, where 1 is the maximum;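 further: potency for gain of reporter signal over DMSO so agonist or activator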). The method, boiled down:
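Cells (HepG2) are transfected with multiple reporter transcription units, exposed to chemical for 24 h, then total RNA is reverse-transcribed and amplified. Labelled products are quantified by capillary electrophoresis; induction is referenced to DMSO.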

Assay [17] can be described thus: BSK_3C_VCAM1: BioMAP Diversity Plus: 3C Assay for Vascular cell adhesion molecule 1 (VCAM1) Biomarker Activity (AID 2282999). The conditions noted are these: BioMAP 3C HUVEC, VCAM1 ELISA, cytokine-stimulated; actives raise or lower the signal. The method, boiled down:
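Vascular primary endothelium (human umbilical vein) was exposed to chemicals and assayed 24 h later. VCAM-1 levels came from ELISA, with DMSO serving as baseline for bidirectional fitting.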

Assay [18] deals with human Retinoic Acid Receptor beta (RARb), RARB (gene 5915) (UniProt P10826). Description: ATG_RARb_TRANS: Attagene TRANS-FACTORIAL HepG2 Assay for human Retinoic Acid Receptor beta (AID 2283004; active means hit-call score of the fitted dose curve at least 0.9, where 1 is the maximum). The method, boiled down:
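Fluorescent capillary-electrophoresis detection of GAL4-UAS reporter mRNA defines the endpoint, with induction over DMSO-treated wells scored as activity. Transiently transfected human hepatoma HepG2 cells expressing exogenous NR–Gal4 proteins are exposed to test chemicals for 24 h.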

In assay [19] the target is human Retinoic Acid Receptor gamma (RARg), RARG (gene 5916) (UniProt P13631). Description: ATG_RARg_TRANS: Attagene TRANS-FACTORIAL HepG2 Assay for human Retinoic Acid Receptor gamma (RARg) (AID 2283009; active means hit-call score of the fitted dose curve at least 0.9, where 1 is the maximum). In outline:
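TRANS format measured activity of exogenous NR-GAL4 fusion (RARg) in transfected HepG2 liver cells after 24 h dosing. Induced reporter RNA was detected by RT-PCR/capillary electrophoresis fluorescence, analysed in the positive direction against DMSO.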

Chain of human RAR-related Orphan Receptor beta (RORb), RORB (gene 6096) (Q92753 whole entry, looked up, the tested form may be a part): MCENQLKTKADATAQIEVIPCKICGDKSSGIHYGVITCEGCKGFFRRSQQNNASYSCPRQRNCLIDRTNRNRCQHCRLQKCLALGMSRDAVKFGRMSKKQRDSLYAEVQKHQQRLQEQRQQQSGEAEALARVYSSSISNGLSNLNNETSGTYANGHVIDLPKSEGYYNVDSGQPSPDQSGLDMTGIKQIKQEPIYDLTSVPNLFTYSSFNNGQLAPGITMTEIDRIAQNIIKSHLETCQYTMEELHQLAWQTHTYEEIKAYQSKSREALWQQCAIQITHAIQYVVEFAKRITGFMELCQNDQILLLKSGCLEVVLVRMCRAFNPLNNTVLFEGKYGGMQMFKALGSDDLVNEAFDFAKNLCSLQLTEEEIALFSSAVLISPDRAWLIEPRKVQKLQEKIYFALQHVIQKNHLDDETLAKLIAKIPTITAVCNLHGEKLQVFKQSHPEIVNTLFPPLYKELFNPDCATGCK
Chain of Nuclear receptor subfamily 1 group I member 2 (Homo sapiens) (O75469 whole entry, looked up, the tested form may be a part): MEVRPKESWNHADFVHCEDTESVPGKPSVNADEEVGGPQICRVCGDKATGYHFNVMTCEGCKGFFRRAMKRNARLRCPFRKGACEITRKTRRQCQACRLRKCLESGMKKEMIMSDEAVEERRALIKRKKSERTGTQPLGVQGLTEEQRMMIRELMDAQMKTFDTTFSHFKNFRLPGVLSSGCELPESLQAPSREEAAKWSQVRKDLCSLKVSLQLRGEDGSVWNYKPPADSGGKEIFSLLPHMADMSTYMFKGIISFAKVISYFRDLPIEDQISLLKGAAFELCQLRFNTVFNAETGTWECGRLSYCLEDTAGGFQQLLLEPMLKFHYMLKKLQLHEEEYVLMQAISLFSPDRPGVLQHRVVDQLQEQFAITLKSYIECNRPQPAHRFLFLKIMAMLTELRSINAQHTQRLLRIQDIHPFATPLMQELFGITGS
Chain of Myc proto-oncogene protein (Homo sapiens) (P01106 whole entry, looked up): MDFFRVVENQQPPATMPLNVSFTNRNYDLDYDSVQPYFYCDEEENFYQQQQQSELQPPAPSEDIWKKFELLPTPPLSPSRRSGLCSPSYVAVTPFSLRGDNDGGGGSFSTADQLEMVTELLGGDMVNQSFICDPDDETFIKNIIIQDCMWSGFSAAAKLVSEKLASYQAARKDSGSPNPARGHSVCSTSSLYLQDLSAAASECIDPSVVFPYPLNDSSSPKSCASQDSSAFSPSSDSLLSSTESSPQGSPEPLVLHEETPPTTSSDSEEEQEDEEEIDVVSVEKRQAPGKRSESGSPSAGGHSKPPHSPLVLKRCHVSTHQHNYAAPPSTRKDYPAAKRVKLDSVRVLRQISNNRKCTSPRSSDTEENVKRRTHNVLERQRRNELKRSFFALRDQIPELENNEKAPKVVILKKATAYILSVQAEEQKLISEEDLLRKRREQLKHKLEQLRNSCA
Chain of human Peroxisome Proliferator-activated Receptor delta (PPARd), PPARD (gene 5467) (Q03181 whole entry, looked up, the tested form may be a part): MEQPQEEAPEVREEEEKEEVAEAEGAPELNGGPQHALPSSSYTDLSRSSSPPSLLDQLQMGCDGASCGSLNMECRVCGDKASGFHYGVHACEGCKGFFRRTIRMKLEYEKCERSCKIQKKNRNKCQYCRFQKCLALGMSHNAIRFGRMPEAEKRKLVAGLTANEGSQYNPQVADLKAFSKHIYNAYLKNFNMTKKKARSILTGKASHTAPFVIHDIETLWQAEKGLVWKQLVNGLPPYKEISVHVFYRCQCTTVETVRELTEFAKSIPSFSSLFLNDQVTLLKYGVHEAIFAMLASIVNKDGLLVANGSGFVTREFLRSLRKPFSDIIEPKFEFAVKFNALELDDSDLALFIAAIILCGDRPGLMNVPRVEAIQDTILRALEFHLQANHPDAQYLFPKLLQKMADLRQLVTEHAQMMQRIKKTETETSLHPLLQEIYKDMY
Chain of human Peroxisome Proliferator-activated Receptor alpha (PPARa), PPARA (gene 5465) (Q07869 whole entry, looked up): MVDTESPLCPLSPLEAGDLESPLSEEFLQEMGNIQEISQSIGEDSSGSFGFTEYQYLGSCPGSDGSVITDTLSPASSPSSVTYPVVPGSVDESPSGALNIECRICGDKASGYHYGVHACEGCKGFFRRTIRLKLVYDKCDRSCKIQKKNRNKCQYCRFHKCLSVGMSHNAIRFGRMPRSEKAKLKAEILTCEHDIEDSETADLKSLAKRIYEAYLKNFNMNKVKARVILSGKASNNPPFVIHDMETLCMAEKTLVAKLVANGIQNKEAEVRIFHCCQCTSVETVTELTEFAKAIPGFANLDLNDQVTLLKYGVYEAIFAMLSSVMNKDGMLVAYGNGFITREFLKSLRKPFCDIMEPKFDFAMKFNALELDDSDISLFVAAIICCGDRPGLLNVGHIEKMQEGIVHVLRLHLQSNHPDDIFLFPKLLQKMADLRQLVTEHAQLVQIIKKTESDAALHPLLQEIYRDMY
Chain of human Retinoic Acid Receptor gamma (RARg), RARG (gene 5916) (P13631 whole entry, looked up, the tested form may be a part): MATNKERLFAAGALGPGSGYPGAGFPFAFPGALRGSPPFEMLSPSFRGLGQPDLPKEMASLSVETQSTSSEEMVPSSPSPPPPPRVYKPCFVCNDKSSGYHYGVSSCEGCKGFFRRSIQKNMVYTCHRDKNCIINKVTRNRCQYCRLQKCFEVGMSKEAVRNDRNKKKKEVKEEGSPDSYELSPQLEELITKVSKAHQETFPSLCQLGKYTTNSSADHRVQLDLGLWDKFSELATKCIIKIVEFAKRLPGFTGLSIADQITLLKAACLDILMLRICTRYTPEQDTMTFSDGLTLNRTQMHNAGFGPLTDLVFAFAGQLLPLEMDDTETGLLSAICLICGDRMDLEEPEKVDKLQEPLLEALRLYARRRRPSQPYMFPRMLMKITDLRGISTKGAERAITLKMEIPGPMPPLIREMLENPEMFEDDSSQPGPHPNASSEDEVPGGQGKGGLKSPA
Chain of human Retinoic Acid Receptor beta (RARb), RARB (gene 5915) (P10826 whole entry, looked up, the tested form may be a part): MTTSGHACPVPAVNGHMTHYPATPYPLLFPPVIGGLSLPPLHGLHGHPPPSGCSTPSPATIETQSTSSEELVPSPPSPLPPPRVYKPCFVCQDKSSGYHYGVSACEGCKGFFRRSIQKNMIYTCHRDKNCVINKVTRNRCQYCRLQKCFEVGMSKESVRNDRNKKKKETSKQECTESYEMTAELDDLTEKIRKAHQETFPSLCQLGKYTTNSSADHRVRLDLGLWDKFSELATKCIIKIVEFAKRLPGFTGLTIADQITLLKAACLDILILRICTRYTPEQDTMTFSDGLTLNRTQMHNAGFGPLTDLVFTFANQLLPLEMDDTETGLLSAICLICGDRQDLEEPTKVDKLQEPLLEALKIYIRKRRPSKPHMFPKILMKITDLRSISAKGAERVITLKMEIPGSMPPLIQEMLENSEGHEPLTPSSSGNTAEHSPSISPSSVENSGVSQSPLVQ

Take `On1ccccc1=S`: the compound was classed as inactive in [1], in assay [4], in assay [5], in assay [9] and in assay [10]. Also, the AC50 was 10.2 µM (active) in assay [2]; 12.2 µM (active) in assay [3]; 18.6 µM (active) in assay [6]; 28.4 µM (active) in [7]; 4.91 µM (active) in [8].

For the compound `COC(=O)CC(=O)OC`, the result in assay [1], in [3], in assay [4], in assay [5], in [6] and in [7] was inactive. Moreover, the outcome in [11] and in [8] was inactive.

With `O=C1OC(=O)C2C3C=CC(C3)C12` (configuration not stated), the result in [1], in assay [3], in assay [4], in [5], in assay [6] and in assay [7] was inactive. The result in [12], in assay [13], in assay [8], in [14] and in assay [15] was inactive.

Turning to `CC/C(=C\C(=N/O)C(N)=O)C(C)[N+](=O)[O-]` (configuration not stated), the outcome in assay [1], in assay [4], in assay [5], in assay [6], in assay [7] and in assay [11] was inactive. Besides, the result in assay [8], in [15], in [9] and in [10] was inactive. Also, the AC50 in [3] is 38.7 µM (active); in assay [14] it was 28.1 µM (active).

Take `CC(C)=CCCC(C)=CC=O`: the outcome in assay [1], in assay [4], in assay [5], in assay [6], in assay [7] and in [13] was inactive. Further, the outcome in assay [11], in assay [8] and in [10] was inactive. Also, the half-maximal activity concentration (AC50) in assay [3] is 62.4 µM (active); in assay [16], 58.6 µM (active); in assay [15] it was 4.42 µM (active).

On to `CC(=O)c1ccc2c(c1)[C@H](NC(=O)c1ccc(F)cc1)[C@@H](O)C(C)(C)O2`, for which the outcome in [1], in [3], in assay [4], in assay [5], in assay [6] and in [7] was inactive. In addition, the result in assay [17], in assay [18], in assay [8], in assay [14], in [19] and in assay [9] was inactive. Besides, the compound was called inactive in assay [10]. Besides, the half-maximal activity concentration (AC50) in assay [15] is 12.7 µM (active).
